These results are taken from PubChem BioAssay (NCATS).

Results filed as inconclusive are left out. The source made the active and inactive calls. Calls follow the shape of the dose curve; as a rule, active = well fitted cell-killing curve with a large enough effect; inconclusive = small, poorly fitted or top-dose-only effect; inactive = flat fitted curve, though single readings scatter.

This assay in a line: Cell Viability - LYMP1-002 - Assay at 16 hr (AID 948). The note with it: LYMP1-002 lymphoblastoid cell viability; series mostly up to 92.2 µM. An excerpt: NIH Chemical Genomics Center [NCGC]
NIH Molecular Libraries Screening Centers Network [MLSCN]
National Institutes of Environmental Health Sciences [NIEHS]
National Toxicology Program [NTP]
We have developed a 1536-well cell-based assay for quantitative high throughput screening (qHTS) against a number of cell lines to determine in vitro cytotoxicity of small molecules. This particular assay uses a human lymphoblastoid cell line (LYMP1-002) purchased from Coriell Institute for Medical Research.
NCGC Assay Protocol Summary:
The CellTiter-Glo luminescent cell viability assay (Promega) is a homogeneous method to measure the number of viable cells in culture. The end point readout of this assay is based on quantitation of intracellular ATP, an indicator of metabolic activity, using the luciferase reaction. Luciferase catalyzes the oxidation of beetle Luciferin to oxyluciferin and light in the presence of ATP. The luminescent signal is proportional to amount of ATP present.
Using the CellTiter-Glo luminescent cell viability assay, the amount of cellular ATP was measured in the lymphoblastoid cell line with complete culture medium following compound treatment for 16 hours. The assay was performed in opaque white Kalypsys 1536-well plates. In the screen, tetraoctylammonium bromide was used as positive control. Library compounds were measured for their ability to cause acute toxicity in the cell line, as reflected by a decrease in intracellular ATP levels, in a concentration-dependent manner. […] AC50 values were determined from concentration-response data modeled with the standard Hill equation.
qHTS protocol for CellTiter Glo lymphoblastoid cellular assay
[Step] [Parameter] [Value] [Description]
1. Reagent; 5 uL; 2500 lymphoblastoid cells/well
2. Time; 5 hr; 37 C incubation
4. Controls; 23 nL; Tetraoctylammonium bromide 6.4pM to 92 uM
5. Time; 16 hr; 37 C incubation
6. Reagent; 5 uL; CellTiter Glo reagent
7. Time; 30 min; Room Temperature
8. Detection; Luminescence; Viewlux plate reader
Keywords: cell viability, cytotoxicity, lymphoblastoid cell line, luminescence, NTPHTS, NTPHTS_NCGC, NIEHS, DSSTox, MLSMR, MLSCN, NIH Roadmap, qHTS, NCGC
With `COC(=O)CS`, the compound was classed as inactive.

Consider `CC/C=C1/OC(=O)c2ccccc21`, for which the compound was classed as inactive.

As to `C/C=C1\CC2C=CC1C2` (stereo not given), the result was inactive.

As for `CCOC(=O)C(C)C(C)=O` (stereo not given), the outcome was inactive.

Regarding `Cc1ccco1`, the compound was called inactive.

Consider `COc1ccc(OC)cc1`, for which the compound was called inactive.

Regarding `Cc1nc2ccc(Cl)cc2[nH]1`, the compound was called inactive.

In the case of `CC(=O)c1ccccc1[N+](=O)[O-]`, the result was inactive.

Regarding `NC(=O)CCCCC(N)=O`, the compound was classed as inactive.

Take `CC(O)CC(C)O` (stereo not given): the outcome was inactive.

Turning to `[O-]/[N+](=N\O)c1ccccc1`, the call was inactive.

For the compound `FB(F)F`, the call was inactive.

Regarding `O=CNc1ccccc1`, the call was inactive.

`Cc1ccc(Cl)cc1N`: the outcome was inactive.

Turning to `CCOCC(=O)O`, the compound was classed as inactive.

In the case of `CC(=O)Nc1ccc(C)cc1`, the call was inactive.

Consider `NCCCCCCN`, for which the compound was called inactive.

Turning to `CNC(=O)c1ccccc1`, the compound was classed as inactive.

As for `CNc1ccccc1`, the result was inactive.

For `COCCOC(=O)c1ccccc1C(=O)OCCOC`, the outcome was inactive.

In the case of `O=C(Cl)c1cccc([N+](=O)[O-])c1`, the compound was classed as inactive.

For `CC(=O)c1ccc([N+](=O)[O-])cc1`, the compound was classed as inactive.

Regarding `CC(=O)Nc1ccccc1C`, the compound was called inactive.

As for `O=Nc1ccc(NO)cc1`, the call was inactive.

Regarding `c1ccc(Nc2ccccc2)cc1`, the call was inactive.

Take `CC(=C/C=C/C(C)=C/C=C/C=C(C)/C=C/C=C(C)/C=C/C(=O)O)/C=C/C(=O)O`: the call was inactive.

Regarding `CC(C)C(C)C`, the outcome was inactive.

Regarding `CCC(C)(C)C(=O)O`, the compound was classed as inactive.

With `CC(=O)C1(C)CC2=C(CCCC2(C)C)CC1C` (stereo not given), the outcome was inactive.

As to `CC(C)(C)OCC1CO1` (stereo not given), the result was inactive.

For the compound `C=C(C)C1CC=C(C)C(OC(C)=O)C1` (stereo not given), the call was inactive.

As to `Cc1ccc(C)c(N)c1`, the result was inactive.

As to `CN(C)c1cccc(O)c1`, the call was inactive.

`COC(=O)CCCC(=O)OC`: the result was inactive.

As for `CC(C)CO`, the call was inactive.

On to `CC/C(C)=N/O`, for which the result was inactive.

Consider `CCCCCCC=O`, for which the compound was classed as inactive.

Turning to `CC(=O)c1cc(C)oc1C`, the compound was classed as inactive.

For `CCOCCOCC`, the call was inactive.

With `CCCCC/C=C/C=C/C=O`, the compound was called inactive.
